In PubChem BioAssay (EPA / NIEHS) one finds outcome and AC50 data, which are given here for six compounds.

Activity calls are given as the source filed them. How the source made its calls: active means hit-call score of the fitted dose curve at least 0.9, where 1 is the maximum; inactive means score below 0.9.

A short description of assay [1]: APR_HepG2_P-H2AX_72hr: Apredica 72-hour HepG2 Assay for H2AX Phosphorylation (AID 2282916).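 Further: phospho-histone H2A.x immunostain intensity per cell marking DNA damage.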 The settings on record: imaging, actives raise or lower the signal. The procedure, abridged: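 HepG2 human liver cells were exposed for 72 hr to compounds at 0.39–200 uM (10 concentrations, duplicate per plate) in 0.5% v/v DMSO. Fixed, permeabilized cells were immunolabeled for phospho-histone H2A.x with Hoechst 33342 and imaged by HCS fluorescence; bidirectional fit versus DMSO.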

Assay [2] is described as follows: APR_HepG2_MitoMembPot_72hr: Apredica 72-hour HepG2 Assay for Mitochondrial Membrane Potential (AID 2282917). As to conditions: imaging, actives raise or lower the signal. The procedure, abridged:
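HepG2 cells dosed 72 hr with compound at 0.39–200 uM in duplicate, 0.5% v/v DMSO final. Mitochondria stained with 250 nM MitoTracker Red CMXRos for 30 min before formaldehyde fixation, imaged by high-content fluorescence; bidirectional fit versus DMSO.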

The nature of assay [3]: APR_HepG2_MitoticArrest_72hr: Apredica 72-hour HepG2 Assay for Mitotic Arrest (AID 2282918). As to conditions: high-content imaging, actives raise or lower the signal. The procedure, abridged: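 HepG2 cells treated 72 h at 0.39–200 uM, 0.5% DMSO final; formaldehyde-fixed, stained with Hoechst 33342 and phospho-histone H3 antibody, imaged by high-content fluorescence; bidirectional fit versus DMSO.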

Assay [4] can be described thus: APR_HepG2_MicrotubuleCSK_72hr: Apredica 72-hour HepG2 Assay for Microtubule CSK Stabilty (AID 2282919). The settings on record: HepG2 microtubule cytoskeleton, high-content imaging, actives raise or lower the signal. The procedure, abridged: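 HepG2 cells were exposed 72 hr to compound at 0.39–200 uM in duplicate (0.5% DMSO final), then fixed and permeabilized. Alpha-tubulin immunofluorescence was imaged by high-content microscopy, with bidirectional fitting against DMSO and taxol as positive control.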

Assay [5] in a line: APR_HepG2_P-H2AX_24hr: Apredica 24-hour HepG2 Assay for H2AX Phosphorylation (AID 2282920). The settings on record: high-content imaging, actives raise or lower the signal. The procedure, abridged: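 HepG2 cells dosed 24 h at 0.39–200 uM (10 points, duplicate, 0.5% DMSO final). Formaldehyde-fixed and permeabilized, then immunostained for phospho-H2A.x with Hoechst. Fluorescence quantified by high-content imaging, fitted bidirectionally versus DMSO.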

Assay [6] in a line: APR_HepG2_StressKinase_72hr: Apredica 72-hour HepG2 Assay for Stress Kinase (AID 2282921). As to conditions: HepG2 stress kinase (phospho-c-Jun) imaging, actives raise or lower the signal. The procedure, abridged: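 Cells were exposed for 72 h to ten concentrations (0.39–200 uM, duplicate) at 0.5% v/v DMSO final, then fixed with 3.7% formaldehyde, permeabilized and immunostained for phospho-c-Jun (Cy3 secondary) with Hoechst nuclear counterstain.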

Assay [7] in a line: APR_HepG2_StressKinase_24hr: Apredica 24-hour HepG2 Assay for Stress Kinase (AID 2282922). The settings on record: HepG2 stress kinase (phospho-c-Jun) imaging, actives raise or lower the signal. The procedure, abridged:
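HepG2 cells exposed 24 h to 0.39–200 uM compound in duplicate (0.5% v/v DMSO final). Cells fixed in 3.7% formaldehyde, permeabilized and immunostained for phospho-c-Jun; read by high-content fluorescence imaging, fitted bidirectionally against DMSO.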

Assay [8] can be described thus: APR_HepG2_p53Act_72hr: Apredica 72-hour HepG2 Assay for p53 Activation (AID 2282923).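 Further: average cellular p53 protein immunofluorescence intensity in HepG2 cells.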 The settings on record: high-content imaging, actives raise or lower the signal. The procedure, abridged:
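Cells were dosed for 72 hr with compounds at 0.39–200 uM in duplicate (final DMSO 0.5% v/v), then fixed in 3.7% formaldehyde, permeabilized with Triton X-100 and immunostained for p53 (Cy5) with Hoechst 33342 nuclear counterstain.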

Assay [9] in a line: APR_HepG2_MitoMass_72hr: Apredica 72-hour HepG2 Assay for Mitochondrial Mass (AID 2282924).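 Further: MitoTracker Red CMXRos stain intensity per cell imaged as mitochondrial mass.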 As to conditions: high-content imaging, actives raise or lower the signal. The procedure, abridged:
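HepG2 cells dosed 72 hr at 0.39–200 uM (0.5% DMSO), in duplicate. MitoTracker Red CMXRos 250 nM loaded 30 min before formaldehyde fixation; high-content fluorescence imaging, bidirectional fit versus DMSO.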

Assay [10] can be described thus: APR_HepG2_NuclearSize_72hr: Apredica 72-hour HepG2 Assay for Nuclear Size (AID 2282925). The settings on record: high-content imaging, actives raise or lower the signal. The procedure, abridged: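 HepG2 cells dosed 72 h at 0.39–200 uM (10 concentrations, duplicate) in 0.5% v/v DMSO final. Fixed, Hoechst 33342-stained nuclei imaged; nuclear diameter measured by automated image analysis. Bidirectional fit versus DMSO.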

A short description of assay [11]: ATG_CRE_CIS: Attagene CIS-FACTORIAL HepG2 Assay for human cAMP Responsive Element (CRE) binding protein 3 (AID 2282926). As to conditions: HepG2 CRE cis-reporter, Attagene multiplexed mRNA; actives raise or lower the signal. The procedure, abridged:
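HepG2 cells transiently transfected with cis-element-driven multiple reporter transcription units; CRE reporter mRNA measured 24 h after dosing by RT-PCR, 6-FAM labelling, HpaI digestion and capillary electrophoresis. Bidirectional fit versus DMSO baseline.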

Assay [12] deals with CCAAT/enhancer-binding protein beta (Homo sapiens) (UniProt P17676). The experiment in a line: ATG_C_EBP_CIS: Attagene CIS-FACTORIAL HepG2 Assay for human CCAAT/Enhancer Binding Protein (C/EBP) beta (AID 2282927). As to conditions: HepG2 Attagene cis-factorial transcription factor reporter; actives raise or lower the signal. The procedure, abridged:
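Transiently transfected HepG2 (MRTU library, endogenous TF-driven promoters); 24 h dosing; total RNA → oligo(dT) RT → PCR → 6-FAM primer extension → HpaI digest → CE; fit bidirectionally vs DMSO.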

The nature of assay [13]: ATG_CMV_CIS: Attagene CIS-FACTORIAL HepG2 Assay for human CMV (Internal Marker) (AID 2282928).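 Further: endpoint acts as a background internal control marker rather than a target.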 The settings on record: HepG2 CMV promoter reporter, transcription factor profiling; actives raise or lower the signal. The procedure, abridged:
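Cell system: HepG2, transiently transfected multiple reporter units under cis promoters. Exposure: 24 h. Detection: RT-PCR, FAM labeling, HpaI digestion, capillary electrophoresis. Analysis: bidirectional, DMSO baseline.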

A short description of assay [14]: ATG_DR4_LXR_CIS: Attagene CIS-FACTORIAL HepG2 Assay for human Liver X Receptor (LXR), DR4 submotif (AID 2282929). As to conditions: HepG2 Attagene DR4 cis-reporter, mRNA transcription; actives raise or lower the signal. The procedure, abridged:
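Transiently transfected HepG2 liver cells; cis-regulated reporters; 24 h dosing. RT-PCR plus CE read-out of reporter mRNA. DMSO baseline, bidirectional curve fitting.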

Assay [15] addresses Aryl hydrocarbon receptor (Homo sapiens) (UniProt P35869). As to the kind of experiment: ATG_Ahr_CIS: Attagene CIS-FACTORIAL HepG2 Assay for human Aryl Hydrocarbon Receptor (Ahr) (AID 2282930). The settings on record: HepG2 AhR cis-factorial reporter transcription; actives raise or lower the signal. The procedure, abridged:
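Read-out: reporter mRNA quantified by RT-PCR with fluorescent primer extension and capillary electrophoresis. Human HepG2 liver cells carried transfected cis-promoter reporter units and were exposed to chemical for 24 h; gain or loss fitted relative to DMSO.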

Assay [16] in a line: ATG_AP_2_CIS: Attagene CIS-FACTORIAL HepG2 Assay for human Activator Protein 2 (AP-2) (AID 2282932). The settings on record: HepG2 AP-2 cis-reporter, Attagene transcription factor profiling; actives raise or lower the signal. The procedure, abridged: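 Multiplexed mRNA reporter assay in HepG2: cis-regulated units report endogenous factor activity after 24 h treatment. Fluorescence from capillary electrophoresis of RT-PCR products gives the signal, with DMSO as baseline.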

Assay [17] is described as follows: ATG_BRE_CIS: Attagene CIS-FACTORIAL HepG2 Assay for human Bone Morphogenetic Protein (BMP) Response Element (BRE) (AID 2282933). As to conditions: HepG2 BMP response element reporter, Attagene transcription factor profiling; actives raise or lower the signal. The procedure, abridged:
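A HepG2 multiplex reporter system measured inducible reporter mRNA 24 h post-dosing. Detection: RT-PCR, 6-FAM primer extension, HpaI digestion, capillary electrophoresis. Activity fitted bidirectionally relative to DMSO.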

Assay [18] addresses Retinoic acid receptor alpha (Homo sapiens) (UniProt P10276). As to the kind of experiment: ATG_DR5_RAR_CIS: Attagene CIS-FACTORIAL HepG2 Assay for human Retinoic Acid Receptor Alpha (RARE), DR5 submotif (AID 2282934).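 On AC50: reporter responds to endogenous RAR alpha beta and gamma in HepG2 not RARA alone.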 The settings on record: HepG2 Attagene cis-factorial RARE DR5 reporter, mRNA; actives raise or lower the signal. The procedure, abridged: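 Read-out: DR5-driven reporter transcript measured by RT-PCR, 6-FAM primer extension, HpaI digest and capillary electrophoresis. Human HepG2 liver cells carry transiently transfected cis-element reporter constructs; dosing lasts 24 h. Gain or loss of signal fitted against DMSO baseline.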

Assay [19] can be described thus: ATG_AP_1_CIS: Attagene CIS-FACTORIAL HepG2 Assay for human Activator Protein 1 (AP-1) (AID 2282931). As to conditions: HepG2 Attagene cis-factorial AP-1 reporter mRNA; actives raise or lower the signal. The procedure, abridged: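 We transfected HepG2 cells transiently with a set of cis-regulated reporter transcription units, dosed them for 24 h, and quantified reporter mRNA via RT-PCR and capillary electrophoresis, scoring gain or loss of signal relative to DMSO.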

Retinoic acid receptor alpha (Homo sapiens), sequence (P10276 whole entry, looked up): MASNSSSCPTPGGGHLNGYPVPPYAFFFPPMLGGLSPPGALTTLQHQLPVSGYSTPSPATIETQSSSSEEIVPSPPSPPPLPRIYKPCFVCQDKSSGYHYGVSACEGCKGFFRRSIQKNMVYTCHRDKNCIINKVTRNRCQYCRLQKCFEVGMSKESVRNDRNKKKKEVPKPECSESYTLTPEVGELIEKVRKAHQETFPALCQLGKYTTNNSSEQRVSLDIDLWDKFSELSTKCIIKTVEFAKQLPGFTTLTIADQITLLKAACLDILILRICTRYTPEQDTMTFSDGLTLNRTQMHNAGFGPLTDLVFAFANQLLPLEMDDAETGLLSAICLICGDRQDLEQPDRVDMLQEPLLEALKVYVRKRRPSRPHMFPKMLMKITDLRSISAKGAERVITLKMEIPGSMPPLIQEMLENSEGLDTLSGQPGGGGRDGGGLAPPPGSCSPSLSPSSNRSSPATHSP
CCAAT/enhancer-binding protein beta (Homo sapiens), sequence (P17676 whole entry, looked up): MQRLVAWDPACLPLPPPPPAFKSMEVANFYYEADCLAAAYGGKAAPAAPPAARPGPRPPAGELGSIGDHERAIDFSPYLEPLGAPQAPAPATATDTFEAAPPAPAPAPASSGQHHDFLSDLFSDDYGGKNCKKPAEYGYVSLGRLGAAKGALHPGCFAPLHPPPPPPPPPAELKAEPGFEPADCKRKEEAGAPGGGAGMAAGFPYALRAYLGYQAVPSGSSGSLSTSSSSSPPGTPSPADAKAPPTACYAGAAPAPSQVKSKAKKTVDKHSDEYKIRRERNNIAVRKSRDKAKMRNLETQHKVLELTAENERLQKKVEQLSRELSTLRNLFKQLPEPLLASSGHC
Aryl hydrocarbon receptor (Homo sapiens), sequence (P35869 whole entry, looked up): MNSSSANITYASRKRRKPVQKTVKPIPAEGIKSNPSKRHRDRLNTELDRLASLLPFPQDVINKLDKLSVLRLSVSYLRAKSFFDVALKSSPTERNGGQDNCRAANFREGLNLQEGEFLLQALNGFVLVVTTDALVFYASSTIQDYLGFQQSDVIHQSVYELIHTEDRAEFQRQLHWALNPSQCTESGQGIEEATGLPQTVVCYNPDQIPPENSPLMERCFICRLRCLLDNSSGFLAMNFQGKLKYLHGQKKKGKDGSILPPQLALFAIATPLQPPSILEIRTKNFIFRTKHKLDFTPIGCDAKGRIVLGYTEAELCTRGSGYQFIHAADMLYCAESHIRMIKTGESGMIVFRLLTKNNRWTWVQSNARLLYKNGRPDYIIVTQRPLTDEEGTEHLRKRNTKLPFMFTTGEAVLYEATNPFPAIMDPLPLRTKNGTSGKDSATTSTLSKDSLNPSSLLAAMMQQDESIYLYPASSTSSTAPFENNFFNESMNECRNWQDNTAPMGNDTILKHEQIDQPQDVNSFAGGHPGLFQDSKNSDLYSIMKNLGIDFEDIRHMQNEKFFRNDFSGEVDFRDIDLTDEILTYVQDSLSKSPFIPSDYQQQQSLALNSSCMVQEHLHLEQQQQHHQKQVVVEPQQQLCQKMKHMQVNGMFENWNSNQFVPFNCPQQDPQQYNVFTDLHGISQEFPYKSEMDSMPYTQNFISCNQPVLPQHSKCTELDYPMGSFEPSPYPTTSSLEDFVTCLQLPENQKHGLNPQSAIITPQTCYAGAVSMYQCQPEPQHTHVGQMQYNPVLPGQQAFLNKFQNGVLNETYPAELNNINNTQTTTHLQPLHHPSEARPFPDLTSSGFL

Turning to `CCS(=O)(=O)c1cccnc1S(=O)(=O)NC(=O)Nc1nc(OC)cc(OC)n1`, the compound was called inactive in assay [1], in assay [2], in assay [3], in [4], in [5] and in assay [6]. The result in assay [7], in assay [8], in [9], in assay [10], in assay [11] and in assay [12] was inactive. Also, the compound was called inactive in assay [13], in [14], in assay [15], in assay [16], in [17] and in assay [18].

Regarding `CC[C@H](C)[C@H]1O[C@]2(C=C[C@@H]1C)C[C@@H]1C[C@@H](C/C=C(\C)[C@@H](O[C@H]3C[C@H](OC)[C@@H](O[C@H]4C[C@H](OC)[C@@H](O)[C@H](C)O4)[C@H](C)O3)[C@@H](C)/C=C/C=C3\CO[C@@H]4[C@H](O)C(C)=C[C@@H](C(=O)O1)[C@]34O)O2` (tested in a mixture with another compound), the compound was classed as inactive in assay [1], in assay [2], in [3], in assay [4], in assay [5] and in assay [6]. The call in assay [7], in assay [8], in [9], in [10], in [11] and in assay [12] was inactive. The call in [13], in assay [15], in assay [19], in assay [16], in assay [17] and in [18] was inactive. In assay [14], the AC50 is 1.75 µM (active).

For `O=C(NC(=O)c1c(F)cccc1F)Nc1ccc(OC(F)(F)C(F)OC(F)(F)F)c(Cl)c1` (configuration not stated), the outcome in [1], in [2], in assay [3], in [4], in assay [5] and in assay [6] was inactive. In addition, the compound was classed as inactive in assay [7], in assay [9], in [10], in assay [11], in [12] and in assay [13]. The outcome in assay [14], in assay [15], in assay [19] and in assay [16] was inactive. The AC50 in assay [17] is 14.2 µM (active).

In the case of `CCc1ccc(C(=O)NN(C(=O)c2cc(C)cc(C)c2)C(C)(C)C)cc1`, the call in assay [1], in [2], in assay [3], in [5], in [6] and in [7] was inactive. Also, the result in [8], in assay [9], in assay [10], in [11], in assay [12] and in assay [13] was inactive. In addition, the outcome in assay [15], in [16], in assay [17] and in assay [18] was inactive. The AC50 in [4] is 51.7 µM (active); in [14], 50 µM (active).

As to `C#CCN1C(=O)COc2cc(F)c(N3C(=O)C4=C(CCCC4)C3=O)cc21`, the result in assay [1], in assay [2], in assay [3], in [4], in assay [5] and in assay [6] was inactive. Further, the compound was called inactive in assay [7], in [9], in assay [10], in [12], in assay [13] and in assay [14]. The compound was classed as inactive in [15], in assay [16], in [17] and in [18]. In addition, the AC50 in assay [11] was 22.4 µM (active).

As to `N#Cc1c(Cl)c(Cl)c(Cl)c(C#N)c1Cl`, the compound was called inactive in [1], in [2], in assay [3], in assay [4], in [6] and in assay [7]. The outcome in assay [8], in [9], in [10], in assay [11], in assay [12] and in assay [13] was inactive. Further, the compound was classed as inactive in [14], in [15], in assay [16] and in [17]. Also, the AC50 in assay [5] is 0.322 µM (active); in assay [18] it was 0.167 µM (active).

Broadly, the AC50 is the concentration giving half of the maximal activity seen.
